High-throughput results: PubChem BioAssay, National Center for Advancing Translational Sciences (NCATS)
HT1080NT lethal – kills 2HG-producing HT-1080-NT fibrosarcoma cells; 360,000 tested, 1.6% active; HT-1080-NT fibrosarcoma viability, CellTiter-Glo ATP luminescence, 48 h; AID 686970; Potency, µM (top dose mostly 46.1 µM), hits mostly cytotoxic;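 note: NT is the 2HG producing partner of a matched IDH1 knockdown line; nearly all actives have a fitted effect of over 55% in size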
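A 48-hour cytotoxicity screen used HT-1080-NT cells plated 2 hours before compound delivery. ATP-based CellTiter-Glo luminescence measured viability, normalized to DMSO and no-cell controls.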
HT1080 IDH1KD tx – HT-1080 IDH1 knockdown cell toxicity (counter line). Potency, µM (titrated, usually from 46.1 µM), actives largely listed as cytotoxic. HT-1080 IDH1 knockdown viability, ATP luminescence, 48 h. 360,000 tested, 2% active
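Cytotoxicity counter-line: IDH1KD HT-1080, 48 h, CellTiter-Glo. Curves classed by r2, magnitude and activity.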
ELG1 DNA repair – ELG1-dependent DNA repair inhibition; HEK293T ELG1-luciferase reporter, luminescence, 16 h; DNA damage induced by 5-fluorouridine; 330,000 tested, 2.3% active; Potency, µM (top dose mostly 46.1 µM), most hits filed as inhibitors; note: nearly all actives have a fitted effect of over 55% in size
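5-Fluorouridine DNA damage + compound/DMSO, 2,000 cells/well, 16 h, 37 °C/5% CO2. ONE-Glo, 30 min RT, luminescence. Readout = decrease in reporter signal.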
IL-1B inflam inh – inhibitors of inflammasome signaling (IL-1 beta secretion) | THP-1 LPS/ATP IL-1B secretion, AlphaLISA, 16 h; stronger effect = lower value | activity change, % at 57.5 µM | 360,000 tested, 4.7% active | AID 743279; in the data active = activity change below about -50%; inconclusive = mostly about -30% to -49%
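Secreted IL-1B measured by AlphaLISA bead assay after 16 h compound exposure of THP-1 cells; compounds (final up to 57.5 uM) added 1 h before LPS (250 ng/mL) and ATP (1.25 mM) stimulation; lower signal means less secretion.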
DT40 TDP1 no CPT – qHTS for Inhibitors of human tyrosyl-DNA phosphodiesterase 1 (TDP1): qHTS in cells in absence of CPT. DT40 Tdp1-/- hTDP1 cells, no CPT, ATP luminescence, 48 h. Potency, µM (top dose mostly 46.2 µM), actives largely listed as inhibitors. 420,000 tested, 15% active. AID 686978, 2013; note: nearly all actives have a fitted effect of over 55% in size
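Compound effects on proliferation are scored in DT40 Tdp1-/-;hTDP1 cells in the absence of CPT. ATP levels (CellTiter-Glo luminescence) are recorded after a ≥48 hr, 37 °C incubation.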
DT40 TDP1 CPT – DT40-hTDP1 cell growth loss with CPT | chicken DT40 Tdp1-/-;hTDP1 cells + 20 nM CPT, ATP luminescence, 48 h | Potency, µM (highest dose often 46.2 µM), actives largely listed as inhibitors | 420,000 tested, 12% active | AID 686979; note: nearly all actives have a fitted effect of over 55% in size
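Chicken DT40 Tdp1-/- cells stably complemented with human TDP1 were seeded at 400 cells/well in medium containing 20 nM camptothecin, exposed to pin-transferred compounds, and grown at 37 °C for at least 48 hr. Viability was read as ATP luminescence.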
Numbers stand for hits; 0 = inactive; ? = inconclusive; - = no result shown; [ ] = dose if it differs, or a comment. This is a sample that favours compounds with a hit; in the whole collection about 19% have one here. Unless noted, calls come from the whole dose curve; as a rule, active = well fitted curve in the direction sought with a large enough effect; inconclusive = small, poorly fitted or top-dose-only effect, or another doubt; inactive = no such curve, though single readings can be large; an effect the other way counts as inactive or inconclusive.

SMILES	HT1080NT lethal	HT1080 IDH1KD tx	ELG1 DNA repair	IL-1B inflam inh	DT40 TDP1 no CPT	DT40 TDP1 CPT
NC(=O)N1c2ccccc2C=Cc2ccccc21	?	0	0	0	?	?
CN(C)/C=N/C(=S)Nc1cc(Cl)cc(Cl)c1	0	0	0	0	0	0
CC(NC(=O)Cc1ccc(S(=O)(=O)N2CCOCC2)s1)c1ccc(Br)cc1 (stereo unspecified)	0	0	-	0	?	?
Cc1cc(C)c(NC(=O)CSc2nc(=O)n(Cc3ccncc3)c3c2CCC3)c(C)c1	-	-	-	-	0	0
Cc1ccc2nc(N(CCCN(C)C)C(=O)c3ccc(S(=O)(=O)N4CCc5ccccc5C4)cc3)sc2c1	?	13µM	0	-96	5.8µM	5.2µM
CCn1c(=O)c2sccc2n2c(CCCC(=O)Nc3ccc(Oc4ccccc4)cc3)nnc12	-	-	-	-	14.6µM	?
Cc1ccc(NC(=O)Nc2cnccn2)cc1	0	0	?	0	0	0
CCN(CC)C(=O)CC(c1ccccc1)c1ccco1 (stereo unspecified)	0	0	0	0	0	0
Cc1ccc(NS(=O)(=O)c2csc(C(N)=O)c2)c(C)c1	0	0	0	0	0	0
COC(=O)[C@@]12C[C@@H](CC(=O)NCc3cccc4ccccc34)C(=O)N(Cc3cccc4ccccc34)C1=CCC(C)(C)C2	0	0	-	0	?	18.4µM
Cc1nc(Cc2nnc(SCC(=O)N3c4ccccc4NC(=O)C3(C)C)o2)cs1	0	0	-	0	16µM	0
CC(C)CN1CC2(CCN(C(=O)c3cnccn3)CC2)C1	-	-	-	-	0	0
CS(=O)(=O)c1ccc(C(=O)Nc2ccc(N3CCOCC3)cc2)c(Cl)c1	0	0	0	0	?	0
CC(=O)c1cccc(NC(=O)Cn2nc(C(F)(F)F)c3c2CCC3)c1	-	-	-	-	0	?
CCC1CN(CCNC(=O)c2cscn2)Cc2cc(OC)ccc2O1 (stereo unspecified)	-	-	-	-	0	0[9.04 µM]
CC(=O)N(C)c1ccc(N=C2C(=O)Nc3ccccc32)cc1	0	0	0	0	0	0
CCOc1ccccc1C(=O)Nc1ccc(S(=O)(=O)N2CCN(C)CC2)cc1	0	0	0	0	0	?
COc1ccc(NC(=O)CSc2nc(-c3cccs3)cc(C(F)(F)F)n2)cc1OC	-	-	-	-	2.3µM	4.6µM
CCN(c1ccccc1)S(=O)(=O)c1ccc(Cl)c(NC(=O)CNCc2ccccc2OC)c1	0	0	18.3µM	0	?	?
COc1ccc(S(=O)(=O)N2c3ccccc3OCC2CC(=O)O)cc1 (stereo unspecified)	?	?	0	0	29.1µM	?
O=C(Nc1ccccc1Br)N1CCC(CN2CCCC2)CC1	-	-	-	-	0	0
O=C(N/N=C/c1c(O)ccc2ccccc12)c1ccc(CO)nc1	0	?	?	0	4.6µM	4.6µM
COc1ccc(COC(=O)c2cccc(S(=O)(=O)N3CCN(C(C)=O)CC3)c2)cc1	0	0	0	0	20.6µM	?
COc1cc(OC)c2ccc(=O)oc2c1C(CCN1CCCC(C)C1)c1ccc(N(C)C)cc1 (stereo unspecified)	0	0	0	0	?	20.6µM
O=C(NCCc1ccccc1)C(=O)NCC(c1cccnc1)N1CCN(c2ccccc2F)CC1 (stereo unspecified)	-	-	-	-	?	21µM
SMILES	HT1080NT lethal	HT1080 IDH1KD tx	ELG1 DNA repair	IL-1B inflam inh	DT40 TDP1 no CPT	DT40 TDP1 CPT
O=C(COC(=O)/C=C/c1ccc([N+](=O)[O-])cc1)NNC(=O)c1ccccc1	0	0	0	0	0	0
Oc1ccccc1CN1CCCC(N2CCN(c3cccc(C(F)(F)F)c3)CC2)C1 (stereo unspecified)	0	0	0	0	?	18µM
NC(=O)c1cccc(-c2ccnc3c2CC(C(=O)NCc2ccccc2)O3)c1 (stereo unspecified)	?	?	-	0	1.3µM	0.58µM
CCOc1ccc(S(=O)(=O)Nc2ccc(C(=O)NCC(C)(C)N3CCOCC3)cc2)cc1	0	0	?	0	0	?
Cc1cc(Oc2nc3c(C)cccn3c(=O)c2/C=C(\C#N)S(=O)(=O)c2ccccc2)ccc1Cl	0	0	?	0	?	13µM
CCOC(=O)c1cc(-c2ccccc2)n(CCC(=O)N2CCN(c3ccccn3)CC2)c1C	0	0	23µM	0	21µM	15µM
COC(CNC(=O)C1CCN(S(=O)(=O)c2cccc3nsnc23)CC1)OC	0	0	0	0	0	0
O=C(CN(C(=O)CNC(=O)c1ccco1)c1ccc2c(c1)OCCO2)NC1CCCC1	0	0	0	0	0	0
CCc1ccc(NC(=O)c2cnn(-c3ccccc3)c2-n2cccc2)cc1	-	-	-	-	?	18µM
CC(C)(C)C(=O)Cn1c(=O)n(CCCCCC(=O)NCc2ccccc2Cl)c(=O)c2sccc21	-	-	-	-	21µM	?
S=C(c1ccc2c(c1)OCO2)N1CCN(c2cccc(Cl)c2)CC1	?	3.3µM	-	0	4.1µM	3.7µM
COc1cc(OC)cc(C(=O)Nc2nc(-c3ccccc3)c(-c3ccccc3)o2)c1	?	?	13µM	0	10µM	7.3µM
CC(C)(C)OC(=O)C(Cc1ccc(OC(C)(C)C)cc1)NC(=O)CNC(=O)CNC(=O)OCc1ccccc1 (stereo unspecified)	0	0	?	0	?	?
Cc1[nH]c2ccccc2c1C(=O)/C=C/c1ccccc1Cl	?	0	?	-105	?	0
CC1Cc2ccccc2N1C(=S)Nc1cccc(S(=O)(=O)N(C)C)c1 (stereo unspecified)	0	0	0	0	?	16µM
COc1cccc(C(=O)Nc2nnc(-c3ccc(F)cc3)o2)c1	0	0	0	0	9.2µM	10.3µM
COc1ccc(C=C2SC(=O)NC2=O)cc1OC	0	0	-	0	16µM	?
COCCCNC(=O)C1CCN(c2nc(C)cc(C)n2)CC1	0	0	0	0	0	0
CCOc1ccc(NC(=O)CCS(=O)(=O)c2cccc3nonc23)cc1	-	-	-	-	0	0
O=C(COC(=O)c1ccc(O)cc1)Nc1cc(C(F)(F)F)ccc1N1CCOCC1	0	0	0	0	0	0
O=C(NCc1ccc2c(c1)OCO2)c1ccc2c(c1)N(Cc1c(F)cccc1Cl)C(=O)c1ccccc1S2	-	-	-	-	0	0
Cc1ccc(-c2nnc(Nc3ccc(S(N)(=O)=O)cc3)c3ccccc23)cc1S(=O)(=O)N1CCCCC1	-	-	-	-	0	0
CN(CC(=O)NC(=O)NCc1ccco1)Cc1nc2ccccc2c(=O)[nH]1	?	11.2µM	0	0	1.64µM	4.61µM
COc1ccc(Cn2c(C3CC3)nc3ccc(NC(=O)C4CC4)cc3c2=O)cc1	0	0	?	-65	?	0
